# Pf Dd2 growth: Plasmodium falciparum Dd2 growth inhibition; Potency, µM (highest dose often 28.9 µM), for inactives: at the top dose activity, negative = inhibition, most hits filed as inhibitors; P. falciparum Dd2 growth, SYBR Green, 72 h; 4.3% of 120,000 active; active = well fitted inhibition curve with a large enough effect;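 note: plate controls were DMSO vehicle for no effect and reference drug for full effect; nearly all actives have a fitted effect of over 65% in size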
#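 Readout: SYBR Green fluorescence, 485 nm excitation, 535 nm emission, after ~16 h lysis at 37C. Before that, Dd2-infected red cells (2.5% hematocrit) grew 72 h with compound, 29 uM top final concentration.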
# * = called active by the depositor; i = inactive; [ ] = remark or other dose. The full list was thinned out, with hits kept by preference. Potency is the fitted concentration of half-maximal effect.
SMILES,Pf Dd2 growth
COCCCNC(=O)c1ccc2c(c1)nc1n2CCCCC1,14%
CC(C)C[C@@H](NC(=O)C1=C[C@@H](NC(=O)CC2(CC(=O)O)CCCC2)[C@@H](O)[C@H](O)C1)C(N)=O,34%
COCCNC(=O)[C@H]1CN2CCC1C[C@@H]2Cn1cc(COC)nn1 (stereo partly specified),-8%[44.1 µM]
O=[S+]([O-])(c1cccc(C(F)(F)F)c1)N1CCc2nc(-c3ccc(Cl)cc3)nc(-c3ccccc3)c2C1,-4%
COc1cc(=O)n2c(c1C(=O)Nc1ccc(F)cc1Cl)CCCC2,32%
COc1ccc(NC(=O)c2c(NCc3cccs3)sc3c2CCC(C)C3)c(OC)c1 (stereo unspecified),10µM*
O=C(N[C@H]1CCN2C(=O)c3cc(-c4ccccc4)ccc3NC(=O)[C@H]12)C1CCCC1,i
COc1ccccc1Nc1nn2c(=O)c3ccc(C(=O)Nc4ccc(F)cc4)cc3nc2s1,31%
COCCNC(=O)CC1=CSC2=NC(C)=C(C(=O)Nc3ccccc3)C(c3cccc(C)c3)N12 (stereo unspecified),i
COc1ccccc1C(=O)N1CCC(C(=O)O)(c2ccccc2)CC1,4%
COc1ccc(-c2cn3c(n2)sc2cc(C(=O)Nc4c(C)cccc4C)ccc23)cc1,6%
COc1ccc(C(=O)N2CCCN(c3nc4ncccc4o3)CC2)cc1,-4%
COc1cccc(NC(=O)C2CCCN(S(=O)(=O)c3cccc4nonc34)C2)c1 (stereo unspecified),20%
CCCCCN1C(C(=O)c2ccccc2)=C(OC(=O)CC)c2ccccc2S1(=O)=O,3.2µM*
CC(=O)NC1(C)CCN(Cc2ccc(-c3cccc4ncccc34)cc2)C1 (stereo unspecified),i
Cc1ccccc1C(=O)N1CCC(n2cnnc2C2CC2)CC1,22%
CCc1ccc(OCC(=O)NCC(c2ccc(Cl)cc2)N2CCOCC2)cc1 (stereo unspecified),11µM*
CCc1ccc(Cn2c(CNS(=O)(=O)c3ccc(C)c(C)c3)nc3cccnc32)cc1,-15%
COc1ccc(C2Cn3nnc(-c4noc(CCc5cccc(OC)c5)n4)c3CO2)cc1 (stereo unspecified),-18%
COc1ccc(NC(=O)Cn2cccc2-c2nc(-c3ccc(F)cc3)no2)cc1Cl,11µM*
O=C(NC1CCCCC1)c1ccc2c(c1)N(Cc1cccc(F)c1)C(=O)c1ccccc1S2,10%
O=C(NCc1cccc(Cl)c1)C1CN(c2ccc(Cl)cc2)C(=O)N1 (stereo unspecified),i
Cc1ccccc1-c1cc(-c2c(C)noc2C)c2cncn2c1,3.2µM*
COCCOCC(=O)N1CC(Oc2ccc(-c3nc(C)no3)cc2)C1,77%[5.79 µM]
O=C(NCc1cccnc1)c1nc(-c2ccc(F)cc2)c2cnccn12,-5%
SMILES,Pf Dd2 growth
CCN1C(=O)c2ccccc2Sc2ccc(NC(=O)c3ccc(Cl)cc3)cc21,i
COC(=O)[C@@H](Cc1cccnc1)NC(=O)[C@@H]1CN(S(C)(=O)=O)CCN1C(=O)C1CCCCC1,-8%
COc1cccc(-n2c(SCc3cccc(C)c3)nc3c([nH]c4ccccc43)c2=O)c1,10µM*
COc1ccc(NC(=O)c2oc3ccc4c(c3c2C)C(=O)CC(C)(C)O4)cc1OC,i
O[C@H]1[C@H](NCc2cnc3ccccc3c2)[C@@H](c2cccnc2)C[C@H]1O,19%[44.1 µM]
CCOc1ccccc1NC(=O)Cn1c(=O)n(CCC(C)C)c(=O)c2cccnc21,36%
O=C(NCc1ccc(Cl)cc1)C1CCN(c2cc(C(F)(F)F)ncn2)CC1,i
COCC(=O)N[C@H]1CO[C@H]2[C@@H]1OC[C@@H]2Nc1nccc(-c2cccc(F)c2)n1,i
Cc1ccc(NC(=O)Cn2c(=O)n(Cc3nc(-c4ccccc4)no3)c(=O)c3cc4c(cc32)OCO4)c(C)c1,87%
O=C1CC(Cc2ccccn2)CN1c1ccccc1 (stereo unspecified),-11%
COCCn1c(SCC(=O)c2ccc(C)cc2C)nc2cc(C(=O)NC3CCCC3)ccc2c1=O,17%
O=C1[C@@H]2C[C@@H](CN2Cc2ccnc3ccccc23)Oc2ccccc2N1CC1CC1,-13%[44.1 µM]
CCc1ccccc1NC(=O)c1c(OC)cc(=O)n2c1CCCC2,-7%
CC(C)(C)OC(=O)N1CCC(c2c(C(=O)Nc3ccc4c(c3)OCCO4)cnn2-c2ccc(F)cc2F)CC1,4µM*
CC(C)CC(=O)Nc1ccc2nc(SCC(=O)N3CCCC3)sc2c1,-3%
Cc1cc(C)c2nc(N(Cc3cccnc3)C(=O)Cc3ccccc3)sc2c1,10µM*
CN1C(=O)Cc2ccccc2C1C(=O)NCc1ccc(F)cc1 (stereo unspecified),-24%
c1cc(-c2cc(-c3ccncc3)c3cncn3c2)c2[nH]ncc2c1,i
O=C(C[C@@H]1CCNC[C@@H]1Cc1cc(CSc2ccccc2)on1)Nc1ccccc1,-21%[44.1 µM]
CN(Cc1cccnc1)c1ccc2ncc(Nc3ccc(F)cc3)n2n1,-18%[44.1 µM]
Cc1cccc(C(=O)N2CCC(N3C(=O)C4(CCCCC4)C3c3ccncc3)CC2)c1 (stereo unspecified),6.3µM*
CCOC(=O)c1c(C)[nH]c(C)c1S(=O)(=O)NCC(=O)NCc1ccccc1Cl,1%
COc1cccc(-c2ncc3c(n2)OCCN(Cc2ccccc2)C3=O)c1,i
COc1ccc(OC)c(CNC(=O)[C@H]2CCC[C@H]2NC(=O)c2ccc(OC)nc2)c1,-18%
COc1ccc(CNC(=O)c2cnc(N3CCCC3)nc2C)c(OC)c1,39%
SMILES,Pf Dd2 growth
COc1cc(Nc2nc(-c3ccccc3F)no2)cc(OC)c1OC,13µM*
O=C(Cc1ccccc1F)NCCc1noc(-c2cccnc2)n1,57%
CCc1noc([C@@H]2CC(F)(F)CN2C(=O)CCn2cc(C)cn2)n1,2%
NC(=O)Cc1c[nH]c2ncc(-c3ccc(F)cc3)cc12,i
COc1cc2c(cc1OC)C(CNC(=O)c1ccccc1Cl)N(C(=O)Nc1ccccc1F)CC2 (stereo unspecified),-3%
Cc1ccc(C)c(NC(=O)Cn2c(-c3nonc3N)nc3ccccc32)c1,18%
Cc1ccncc1-c1c(C)nn2c1N(Cc1ccc(C(=O)O)cc1)CCC2,i
COc1cccc(CN2CC[C@H](c3nc4ccccc4[nH]3)C2)c1,-21%[44.1 µM]
Cc1ccsc1C(=O)N1CCC2(CC1)CC(N(C(=O)c1ccccc1)C1CC1)CCO2 (stereo unspecified),i
O=C(Nc1cccc(Cl)c1)N1CCOC(CN(CC2CC2)C(=O)c2cccc(F)c2)C1 (stereo unspecified),4.5µM*
COc1ccccc1-c1nc(C2CC(=O)N(c3ccc(F)c(Cl)c3)C2)no1 (stereo unspecified),120%
O=C(c1ccc(F)cc1)N(CC1CCOC1)C1CC1 (stereo unspecified),i[5.79 µM]
O=C(Nc1ccc(F)cc1Cl)C1CCN(c2ncnc3c2nc2n3CCCCC2)CC1,2.8µM*
CCOc1ccc(C(=O)N2CCC(Cc3nc(-c4ccc(OC)cc4)no3)CC2)cc1OCC,8.9µM*
COc1cc(OC)cc(-c2nc(C3CC(=O)N(c4ccc(C)cc4)C3)no2)c1 (stereo unspecified),7%

# Screening results deposited in PubChem by National Center for Advancing Translational Sciences (NCATS).
